Measurements published in PubChem BioAssay (NCATS).
Several values for one entry are separate records, joined by “and”; a condition that tells them apart may be missing. Equal values may be shown once. Records with an inconclusive call do not appear. Activity calls are given as the source filed them. Calls follow the shape of the dose curve; as a rule, active = well fitted curve in the direction sought with a large enough effect; inconclusive = small, poorly fitted or top-dose-only effect, or another doubt; inactive = no such curve, though single readings can be large; an effect the other way counts as inactive or inconclusive.

Columns and labels:
[1] = qHTS of pediatric cancer cell lines to identify multiple opportunities for drug repurposing: Primary screen for SK-N-MC cells (AID 1347093); also: potency is read from the fitted curve at half-maximal effect
Method in brief: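 Metabolically active cells were quantified by ATP-dependent luminescence (CellTiter-Glo, 15 min at room temperature) following 48 h treatment. Cells had been plated at 500-1,000 per well and settled for 5 h beforehand.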

[2] = qHTS of pediatric cancer cell lines to identify multiple opportunities for drug repurposing: Primary screen for BT-37 cells (AID 1347094); also: potency is read from the fitted curve at half-maximal effect
Method in brief: (§1)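 Cells plated at 500-1,000/well in growth medium, compounds added after 5 h. MIPE tested at 11 points (from 0.78 nM), NPC at 8 points (from 0.59 nM). CellTiter-Glo luminescence after 48 h; concentration-response curves from primary screen.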

[3] = qHTS of pediatric cancer cell lines to identify multiple opportunities for drug repurposing: Primary screen for U-2 OS cells (AID 1347096); also: nearly all actives have a fitted effect of over 50% in size
Method in brief: (§2)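 Cells (500-1,000/well) rested 5 h, then received compounds for 48 h; metabolically active cells were measured by CellTiter-Glo luminescence. Final concentrations spanned up to 46 µM (MIPE, 11-point) or 0.59 nM-46 µM (NPC, 8-point) in primary screens, 11-point in follow-ups.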

[4] = qHTS of pediatric cancer cell lines to identify multiple opportunities for drug repurposing: Primary screen for Saos-2 cells (AID 1347097); also: nearly all actives have a fitted effect of over 40% in size; also: potency is read from the fitted curve at half-maximal effect
Method in brief: as §1

[5] = qHTS of pediatric cancer cell lines to identify multiple opportunities for drug repurposing: Primary screen for SK-N-SH cells (AID 1347098); also: nearly all actives have a fitted effect of over 65% in size; also: potency is read from the fitted curve at half-maximal effect
Method in brief: as §2

[6] = qHTS of pediatric cancer cell lines to identify multiple opportunities for drug repurposing: Primary screen for NB1643 cells (AID 1347099); also: nearly all actives have a fitted effect of over 50% in size; also: potency is read from the fitted curve at half-maximal effect
Method in brief: as §1

[7] = qHTS of pediatric cancer cell lines to identify multiple opportunities for drug repurposing: Primary screen for DAOY cells (AID 1347090); also: nearly all actives have a fitted effect of over 55% in size; also: potency is read from the fitted curve at half-maximal effect
Method in brief: (§3)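 Cell viability, CellTiter-Glo luminescence; 500-1,000 cells/well, 8- or 11-point titration, 48 h compound exposure at 37 degrees C, 5% CO2. Controls: DMSO neutral, bortezomib 2.3 µM final as positive.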

[8] = qHTS of pediatric cancer cell lines to identify multiple opportunities for drug repurposing: Primary screen for A673 cells (AID 1347092); also: nearly all actives have a fitted effect of over 45% in size; also: potency is read from the fitted curve at half-maximal effect
Method in brief: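 A673 cells (500-1,000 cells/well in growth media) were pre-incubated 5 h at 37 degrees C, then exposed to compounds for 48 h. Viability was read as CellTiter-Glo luminescence; concentration-response curves came directly from the primary screen.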

[9] = qHTS of pediatric cancer cell lines to identify multiple opportunities for drug repurposing: Primary screen for NB-EBc1 cells (AID 1347095); also: potency is read from the fitted curve at half-maximal effect
Method in brief: as §1

[10] = qHTS of pediatric cancer cell lines to identify multiple opportunities for drug repurposing: Primary screen for SJ-GBM2 cells (AID 1347091); also: potency is read from the fitted curve at half-maximal effect
Method in brief: as §3

Measured: Potency

CC1=C2C[C@@H]3[C@@H](CC=C4C[C@@H](O)CC[C@@]43C)[C@@H]2CC[C@]12O[C@H]1C[C@H](C)CN[C@H]1[C@H]2C
active: [5] 6.07 µM
inactive: [1] | [2] | [3] | [4] | [6]

C[C@H]1O[C@@H](O[C@H]2[C@@H](O)C[C@H](O[C@H]3[C@@H](O)C[C@H](O[C@H]4CC[C@@]5(C)[C@H](CC[C@@H]6[C@@H]5CC[C@]5(C)[C@@H](C7=CC(=O)OC7)CC[C@]65O)C4)O[C@@H]3C)O[C@@H]2C)C[C@H](O)[C@@H]1O
active: [7] 0.0133 µM | [8] 13.3 nM | [1] 0.0053 µM | [2] 9.8 nM | [5] 0.0864 µM | [6] 0.0299 µM

C[C@@H]1[C@@H](C(=O)C[C@H]2O[C@@H]3O[C@]4(C)CC[C@@H]5[C@H](C)CC[C@@H]([C@H]2C)[C@@]35OO4)O[C@@H]2O[C@]3(C)CC[C@H]4[C@H](C)CC[C@@H]1[C@@]24OO3
inactive: [3]
active: [1] 0.372 µM | [2] 1090 nM | [9] 0.469 µM | [6] 4.69 µM

Cn1c(CCCC(=O)O)nc2cc(N(CCCl)CCCl)ccc21
active: [1] 26.4 µM | [9] 2.64 µM | [6] 18.7 µM
not listed: [2] | [7]
inactive: all other assays above

O=C(O)C(=O)c1cn(Cc2ccccc2)c2ccc(-c3ccc(OC(F)(F)F)cc3)cc12
inactive: [8] | [2] | [3] | [5]
active: [4] 23.5 µM | [6] 23.5 µM

Cc1ncc(CNC(=O)N(CCCl)N=O)c(N)n1
not listed: [1] | [8]
inactive: all other assays above

C=C1C[C@@H]2[C@H](CC[C@]3(C)C(=O)CC[C@@H]23)[C@@]2(C)C=CC(=O)C=C12
inactive: [7] | [10] | [9] | [3] | [5] | [6]

C[C@]12C/C(=C/O)C(=O)C[C@@H]1CC[C@@H]1[C@@H]2CC[C@@]2(C)[C@H]1CC[C@]2(C)O
active: [1] 23.7 µM
inactive: [7] | [3]

CN1C[C@H](CNC(=O)OCc2ccccc2)C[C@@H]2c3cccc4c3c(cn4C)C[C@H]21
active: [5] 27.3 µM
inactive: [7] | [9] | [3] | [6]

CC(C)(C)CC(C)(C)c1ccc(O)cc1
active: [10] 21.7 µM | [1] 27.3 µM | [9] 30.6 µM | [4] 30.6 µM and 21.1 µM | [5] 25 µM
inactive: [7] | [6]

CC(O)(CS(=O)(=O)c1ccc(F)cc1)C(=O)Nc1ccc(C#N)c(C(F)(F)F)c1 (stereo not given)
active: [7] 2.96 µM | [8] 1180 nM | [1] 0.469 µM | [9] 3.32 µM | [4] 23.5 µM | [6] 3.32 µM
inactive: [2] | [3] | [5]

C[C@@H]1[C@@H](CC(C[C@H]2O[C@@H]3O[C@]4(C)CC[C@@H]5[C@H](C)CC[C@@H]([C@H]2C)[C@@]35OO4)C[S+](=O)([O-])c2ccc(COC(=O)N(C)C)cc2)O[C@@H]2O[C@]3(C)CC[C@H]4[C@H](C)CC[C@@H]1[C@@]24OO3 (stereo not given in full)
active: [10] 0.469 µM | [1] 0.372 µM | [2] 485 nM | [9] 0.418 µM | [4] 0.118 µM | [6] 1.05 µM
inactive: [3]

O=c1[nH]c2ccccc2n1C1CCN(CCCC(c2ccc(F)cc2)c2ccc(F)cc2)CC1
inactive: [3]
active: [1] 16.8 µM | [5] 27.3 µM

Clc1ccc(COC(Cn2ccnc2)c2ccc(Cl)cc2Cl)cc1 (stereo not given)
inactive: [3]
active: [8] 23500 nM | [6] 26.6 µM

CNC(=O)N1N=C(c2ccc(N)cc2)c2cc3c(cc2CC1C)OCO3 (stereo not given)
inactive: [10] | [3]
active: [1] 9.35 µM

Cc1sc2c(c1C)C(c1ccc(Cl)cc1)=N[C@@H](CC(=O)OC(C)(C)C)c1nnc(C)n1-2
active: [10] 2.64 µM | [8] 469 nM | [1] 0.118 µM | [2] 1370 nM | [9] 4.18 µM | [4] 1.48 µM | [5] 2.41 µM | [6] 5.9 µM

N#CC(C#N)=Cc1ccc(O)c(O)c1
active: [1] 13.3 µM
not listed: [2] | [8] | [9]
inactive: all other assays above

Oc1cccc2cccnc12
inactive: [10] | [2]

Cc1cc(SCc2sc(-c3ccc(C(F)(F)F)c(F)c3)nc2C)ccc1OCC(=O)O
inactive: [7] | [8] | [3] | [6]

CCC(=O)C(CC(C)N(C)C)(c1ccccc1)c1ccccc1 (stereo not given)
active: [7] 34.7 µM
inactive: [10] | [9] | [3] | [6]

CCC(COC(=O)c1cc(OC)c(OC)c(OC)c1)(c1ccccc1)N(C)C (stereo not given)
not listed: [10]
inactive: all other assays above
